Assay outcomes (PubChem BioAssay)
RE007 growth inh – less growth of the S. pombe RE007 Vpr strain | S. pombe RE007 Vpr strain, BacTiter-Glo ATP luminescence, 24 h | Potency, µM (series often up to 92.2 µM), without a hit: at the highest dose activity change, negative = less growth, actives largely listed as inhibitors | 0.21% of 360,000 active | AID 651644; active = well fitted falling curve with a large enough effect; inconclusive = small, poorly fitted or top-dose-only effect; inactive = no such curve, though single readings can be large or run the other way; note: % is set by controls: 0 for no effect and ±100 for the full control effect; nearly all actives have a fitted effect of over 50% in size
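Fission yeast RE007 carrying one integrated HIV-1 vpr copy, seeded at OD 0.01 in PMG+AL medium with 23 nL pinned compound. Grown 24 h at 30 degrees; viability read by BacTiter-Glo luminescence after 5 min.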
Pf growth 96h – P. falciparum growth inhibition at 96 hours. P. falciparum luciferase reporter growth, 96 h. AID 504834. 6.9% of 320,000 active. Potency, µM (doses to about 28.7 µM), for inactives: top-dose activity change, negative = inhibition, hits mostly inhibitors; active = well fitted inhibition curve with a large enough effect; inconclusive = small, poorly fitted or top-dose-only effect, or another doubt; inactive = no such curve, though single readings can be large or run the other way; note: % is set by controls: 0 for no effect and ±100 for the full control effect
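Delayed-death screen, second-generation endpoint: infected erythrocytes, 2% hematocrit, 0.05% parasitemia final; 96 hours at 37 C, 5% CO2; luciferase detection reagent; luminescence decrease equals reduced growth.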
SARS PLpro yeast – blocks SARS-CoV papain-like protease in a yeast assay | S. cerevisiae expressing SARS-CoV PLpro, growth rescue | Potency, µM (doses to about 32.9 µM), for the others: at the highest dose activity, positive = growth rescue, actives largely listed as activators | 0.19% of 330,000 active | AID 485353; note: 0% is about no effect; nearly all actives have a fitted effect of over 55% in size
NS1 function inh – blocks influenza NS1 protein function | Potency, µM (top dose mostly 46.1 µM), without a hit: at the highest dose activity, positive = more growth | AID 2326 | 0.4% of 270,000 active; note: actives are rising curves; nearly all actives have a fitted effect of over 50% in size
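Recovery from NS1-induced slow growth read by OD600 in budding yeast switched to galactose assay medium (pH 6.0, -URA) at 1:100 dilution. Compound 23 nl per well; the matching strain lacking NS1 serves as control.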
Pf growth 48h – inhibits P. falciparum growth in the first generation, 48 h | P. falciparum luciferase growth in erythrocytes, 48 h | AID 504832 | 5.9% of 310,000 active | Potency, µM (titrated, usually from 28.7 µM), for the others: at the top dose activity change, negative = inhibition, hits mostly inhibitors; active = well fitted inhibition curve with a large enough effect; inconclusive = small, poorly fitted or top-dose-only effect, or another doubt; inactive = no such curve, though single readings can be large or run the other way; note: % is set by controls: 0 for no effect and ±100 for the full control effect
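Luminescence readout; reporter = integrated firefly luciferase in P. falciparum. RBC culture at 2% hematocrit, 0.1% parasitemia final, 37 C/5% CO2; decreased signal taken as growth inhibition.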
* marks the source's active call; other numbers are inactive results; ? = inconclusive; . = not tested or not shown; [ ] = dose if it differs, or a comment. Sampled rows, rich in hits. Any-hit rate of the full collection: about 9.5%. Unless noted, calls come from the whole dose curve. Potency is the fitted concentration of half-maximal effect.

SMILES	RE007 growth inh	Pf growth 96h	SARS PLpro yeast	NS1 function inh	Pf growth 48h
Cc1oc2c(CN3CCCCC3C)c(O)ccc2c(=O)c1-c1ccc(Br)cc1 (stereo not drawn)	-0.3%	13.1µM*	-0.5%	-0.6%	13.1µM*
O=C1C=C(c2cccc(Cl)c2)C[C@@H](c2ccc3c(c2)OCO3)C1	5.1%	?	-1.8%	.	?
COCc1c(C(=O)OCc2nc3ccsc3c(=O)[nH]2)oc2ccccc12	0.1%	-6.1%	1.0%	.	0.0%
COc1ccc(CNCC(O)(c2ccc(F)cc2)c2ccc(F)cc2)cc1	-27.2%	?	0.7%	.	11.7µM*
O=C(Nc1ccc(N2CCOCC2)c(S(=O)(=O)Nc2ccccc2Cl)c1)c1ccccc1	-13.7%	?	2.3%	.	10.4µM*
Cc1cc(C(=O)NNC(=S)NCc2ccco2)nn1C	3.9%	8.3%	0.2%	.	17.4%
O=c1c(-c2ccc(Br)cc2)coc2c(CN3CCCCC3)c(O)ccc12	-10.3%	2.33µM*	-0.4%	5.6%	1.65µM*
O=C(O)C1Cc2c([nH]c3ccccc23)C(c2ccc3c(c2)OCO3)N1 (stereo not drawn)	0.6%	9.28µM*	-0.2%	4.6%	2.9%
COc1cccc(/C=N/NC(=O)c2cnccn2)c1	10.3%	0.0%	1.8%	-8.4%	36.8%
Cn1nnnc1SCC(=O)NC1CCCC1	10.3%	?	-1.4%	4.9%	34.9%
CCN1CCN(C(c2ccccc2)c2nnnn2Cc2ccc(OC)cc2)CC1 (stereo not drawn)	6.1%	5.22µM*	-1.4%	.	0.9%
CC12CCC3C(CC=C4CC(O)CCC43C)C1C/C(=C\N1CCCC1)C2=O (stereo not drawn)	.	13.3%	-1.3%	-31.2%	0.4%
COc1cccc(CN(C(=O)Cc2c[nH]c3ccccc23)C(C(=O)NC2CCCCC2)c2ccc(C)o2)c1 (stereo not drawn)	8.6%	?	-1.5%	29.9%	13.1µM*
C=CCc1cc(/C=C2/NC(=S)NC2=O)cc(OC)c1O	8.2%	-1.6%	-4.3%	7.2%	-7.4%
Cc1ccc2nc(-c3ccncc3)cc(C(=O)Nc3ccc(F)cc3C)c2c1	6.3%	?	-10.5%	4.6%	6.57µM*
Cc1cccc(OCC(=O)N/N=C/CC(C)c2ccccc2)c1C (stereo not drawn)	-17.5%	-3.7%	-0.1%	6.4%	10.3%
OC[C@H]1O[C@@H](O[C@@H]2[C@@H](CO)O[C@@](O)(CO)[C@H]2O)[C@H](O)[C@@H](O)[C@H]1O	4.1%[18.4 µM]	18.8%	.	.	14.5%
O=C(c1cccc(Cl)c1)N1CCN(Cc2ccc3c(c2)OCO3)CC1	-6.3%	6.9%	6.3%	?	?
COc1ccc2cc(C3CC(c4ccco4)=NN3S(=O)(=O)c3ccccc3)c(Cl)nc2c1 (stereo not drawn)	-1.4%	?	-4.0%	?	?
CN1CCN(NC(=O)/C=C/c2cccc(Cl)c2)CC1	12.2%	5.0%	-1.4%	17.0%	21.9%
CC(CC(=O)Nc1ccc(-c2ccno2)cc1)n1cccn1 (stereo not drawn)	3.4%	-22.0%	-5.8%	4.7%	-20.3%
COc1ccc(CN(C(=O)Cn2nnc3ccccc32)C(C(=O)NC(C)(C)C)c2ccco2)cc1 (stereo not drawn)	0.0%	4.65µM*	-1.1%	6.7%	-10.8%
CSCCC(NC(=O)C12CC3CC(CC(C3)C1)C2)C(=O)OCC(=O)c1ccc(C)cc1 (stereo not drawn)	5.7%	0.329µM*	5.2%	-6.4%	-4.5%
CCN1C(=O)/C(=C2/Sc3ccc(OC)cc3N2C)SC1=Nc1ccc(OC)cc1	2.9%	9.28µM*	-2.4%	.	-0.4%
COc1ccc(CC2(CO)CCN(Cc3ccncc3)CC2)cc1	-2.3%	?	-0.8%	-2.6%	-19.7%
SMILES	RE007 growth inh	Pf growth 96h	SARS PLpro yeast	NS1 function inh	Pf growth 48h
COc1ccc(Cn2nnnc2C(c2cccs2)N2CCN(c3ccc([N+](=O)[O-])cc3)CC2)cc1 (stereo not drawn)	32.0%	?	2.1%	3.3%	10.4µM*
COc1ccc(C(C(=O)NC2CCCC2)N(C(=O)c2snc(C(N)=O)c2N)c2ccccc2OC)cc1OC (stereo not drawn)	-5.1%	1.3%	0.7%	-6.4%	9.28µM*
CCOC(=O)C1=C(N)Oc2cc(C)n(CCc3ccc(OC)c(OC)c3)c(=O)c2C1c1cccnc1 (stereo not drawn)	-5.5%	10.4µM*	2.8%	-33.1%	2.33µM*
CC(C)CNC(=S)N1CCN(C(c2ccccc2)c2ccccc2)CC1	2.7%	2.08µM*	-8.2%	-12.7%	?
CCOC(=O)[C@]12CCCC=C1N(Cc1ccc3c(c1)OCO3)C(=O)[C@H](CC(=O)N1CCCC1)C2	3.9%	.	.	.	.
COc1cccc(C(=O)Nc2nc3c(s2)CN(C)CC3)c1	-9.9%	127.7%	9.4%	-8.8%	142.2%
COc1ccc(-c2nn(-c3ccccc3)cc2/C=N/O)cc1	4.2%	6.4%	-1.1%	-7.3%	?
COc1ccc(C)cc1NC(=O)CSc1nnc(COc2ccccc2)n1Cc1ccco1	14.7%	10.4µM*	-2.5%	-74.9%	?
CCCN1CCC(NC(=O)CCc2nnc(Cc3cc(OC)ccc3OC)o2)CC1	-5.7%	-4.1%	0.3%	1.0%	-10.8%
CC(Sc1nnc(N)s1)C(=O)NC1CCCCC1C (stereo not drawn)	-10.5%	14.0%	5.9%	.	?
COc1ccc(N2C(=O)CC(N3CCCC4CCCCC43)C2=O)cc1 (stereo not drawn)	7.08µM*	179.6%	-10.7%	-17.4%	1.6%
C[C@@H]1CN(C(=O)c2ccc(OC3CCN(S(=O)(=O)N(C)C)CC3)cc2)C[C@H](C)O1	-24.5%	?	2.9%	-1.8%	-11.0%
COc1cc(C(=O)O[C@H]2C/C(C)=C/CC[C@]3(C)O[C@@H]3C(O)C2C(C)C)cc(OC)c1OC (stereo partly drawn)	2.0%	4.15µM*	9.5%	-10.1%	?
Cc1nn(-c2ccccc2)c2sc(C(=O)N3CCCCC3)cc12	-8.6%	2.2%	.	-54.6%	45.9%
COc1ccc(S(=O)(=O)N(C)c2ccc(C(=O)NCC3CCCO3)cc2)cc1OC (stereo not drawn)	62.3%	?	1.3%	11.5%	?
CC(C)(C)C(=O)Nc1ccc(C(=O)NNC(=O)Cc2ccccc2)cc1	6.0%	2.94µM*	7.0%	-10.0%	20.9%
COc1cnc(-c2ccccc2)nc1Oc1cccc(C)c1	?	-0.6%	-0.4%	-4.8%	6.1%
CC(Sc1nc(-c2ccccc2)nc2c1COC(C)(C)C2)C(=O)N1CCOCC1 (stereo not drawn)	1.8%[3.69 µM]	8.28µM*	3.2%	-11.8%	.
NC(=O)c1ccc(-n2nnnc2SCC(=O)NC2CCCCC2)cc1	9.5%	13.1µM*	-2.9%	10.1%	26.7%
CCN(CC)CCCNC(=S)N(CCO)Cc1cc2cc3c(cc2[nH]c1=O)OCCO3	-12.5%	?	1.1%	7.7%	20.5%
